Most compounds without a hit are left out; they make up all but 7% or so of the library.
PI5P4K alpha inh: blocks human PI5P4K alpha kinase activity | hit rate 1.2% among 330,000 | P48426 | PI5P4Kalpha enzyme, ADP-Glo luminescence, 60 min; active compounds read low | max response, %; active = max response of -50% or lower; inconclusive = between -30% and -50%; inactive = -30% or higher; also: value at the top dose of about 77 µM
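ADP-Glo luminescence end-point after a 60 min room-temperature kinase reaction. PI5P4Kalpha and substrate in HEPES pH 7.4 buffer with EGTA, 0.1% CHAPS and 5% DMSO; ATP at 5 microM final.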
KAT2A inh: GCN5L2 (KAT2A) acetyltransferase inhibition | Q92830 | GCN5L2 HAT assay, ThioGlo1 CoA-SH fluorescence | Potency, µM (titrated, usually from 58.9 µM), usual class: inhibitors | hit rate 0.21% among 390,000 | AID 504327
Target sequence (Q92830 whole entry, looked up): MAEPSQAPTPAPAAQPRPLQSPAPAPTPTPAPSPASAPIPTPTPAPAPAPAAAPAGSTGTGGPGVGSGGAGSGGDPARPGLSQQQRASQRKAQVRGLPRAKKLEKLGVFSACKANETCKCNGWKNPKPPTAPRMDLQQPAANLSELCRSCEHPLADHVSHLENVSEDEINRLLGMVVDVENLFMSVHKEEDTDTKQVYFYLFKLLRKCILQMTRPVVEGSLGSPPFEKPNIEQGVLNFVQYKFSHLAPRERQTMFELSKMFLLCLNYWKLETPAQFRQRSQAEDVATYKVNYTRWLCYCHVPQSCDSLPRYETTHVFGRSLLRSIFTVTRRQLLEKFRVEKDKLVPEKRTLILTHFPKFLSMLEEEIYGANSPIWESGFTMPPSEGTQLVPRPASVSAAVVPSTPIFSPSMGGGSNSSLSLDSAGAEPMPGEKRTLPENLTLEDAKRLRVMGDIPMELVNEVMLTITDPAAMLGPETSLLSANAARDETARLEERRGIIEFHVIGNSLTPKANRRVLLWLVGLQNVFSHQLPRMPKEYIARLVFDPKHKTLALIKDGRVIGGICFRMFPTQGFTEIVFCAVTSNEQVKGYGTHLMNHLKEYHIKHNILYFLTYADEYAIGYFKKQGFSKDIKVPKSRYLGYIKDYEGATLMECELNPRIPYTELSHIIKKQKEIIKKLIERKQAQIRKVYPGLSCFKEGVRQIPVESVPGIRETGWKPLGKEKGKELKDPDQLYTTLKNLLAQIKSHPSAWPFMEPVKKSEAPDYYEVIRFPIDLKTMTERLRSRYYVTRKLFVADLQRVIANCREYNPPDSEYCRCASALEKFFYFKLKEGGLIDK
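Preincubate 20nM GCN5L2 with compound 15 min, RT → add 50uM ThioGlo1 + 75uM H3(1-25) + 70uM acetyl-CoA → read fluorescence 0 and 20 min. Primary qHTS; fluorescent artifacts likely.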
PLK1 PBD block: PLK1 (human) polo-box domain binding inhibition; P53350; Plk1 PBD binding of FITC phosphopeptide, fluorescence polarization; Potency, µM, usual class: inhibitors; hit rate 2.8% among 360,000; also: series mostly up to about 57 µM; nearly all actives have a fitted effect of over 65% in size
HP1b binding inh: HP1-beta chromodomain-methylated histone interaction inhibition; P83916; AlphaScreen HP1-beta / biotin-H3K9me3 peptide binding; Potency, µM (titrated, usually from 114 µM), usual class: inhibitors; hit rate 0.56% among 390,000; AID 540317; also: nearly all actives have a fitted effect of over 70% in size
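AlphaScreen: HP1-beta (50 nM) preformed 30 min with biotin-H3(1-18)K9me3 peptide (50 nM) in PBS pH 7.4, 0.01% Tween-20. Compound added for 30 min at RT, then streptavidin donor/nickel chelate acceptor beads (10 ug/mL) for 30 min.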
BAZ2B block: inhibitors of human BAZ2B bromodomain; AlphaScreen BAZ2B-H3K14Ac peptide displacement; Potency, µM (titrated, usually from 114 µM), actives largely listed as inhibitors; hit rate 4.4% among 360,000; also: nearly all actives have a fitted effect of over 60% in size
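Protein-peptide AlphaScreen: BAZ2B 50 nM, b-H3K14Ac 50 nM, 1x PBS pH 7.4 + 0.01% Tween-20. Preincubation 30 min RT; cpd 30 min RT (top 110 uM); beads 20 min RT, light-protected.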
JMJD2A Tudor: JMJD2A Tudor domain (human) inhibition; hit rate 4.4% among 390,000; Potency, µM (titrated, usually from 114 µM), usual class: inhibitors; AlphaScreen JMJD2A-Tudor / H3K4me3 peptide binding; also: nearly all actives have a fitted effect of over 50% in size
Large screens that a line does not name were inactive. Unless noted, calls follow the shape of the dose curve; as a rule, active = well fitted curve in the direction sought with a large enough effect; inconclusive = small, poorly fitted or top-dose-only effect, or another doubt; inactive = no such curve, though single readings can be large; an effect the other way counts as inactive or inconclusive.

O=C(Nc1ccccc1)Nc1cccc2nsnc12	none
COCCCNC(=S)N/N=C/c1ccc(O)cc1O	BAZ2B block 6.3µM, JMJD2A Tudor 50µM
CCCN(CCC)C(=O)Cn1c(=O)n(-c2cccc(OC)c2)c(=O)c2c3c(sc21)CCCC3	none (no result: PI5P4K alpha inh, PLK1 PBD block)
CC(C)c1ccccc1NC(=O)Nc1nc(C(N)Cc2ccc(C(F)(F)F)cc2)cs1 (configuration not stated)	none (no result: KAT2A inh, HP1b binding inh, BAZ2B block, JMJD2A Tudor)
O=C(c1ccccc1)c1nc2c(n1O)CCCCC2	BAZ2B block 79.4µM
CCOC(=O)C1CCN(CCC(=O)Nc2ccccc2Cl)CC1	PLK1 PBD block 24µM
CC1=C(C(=O)N(C)C)CC(CC(=O)NC2CCCC2)C(=O)N1CCC1=CCCCC1 (configuration not stated)	none (no result: KAT2A inh, HP1b binding inh, BAZ2B block, JMJD2A Tudor)
Cc1ccc(CN(C)C2CCN(C)CC2)cc1	PLK1 PBD block 23.8µM, JMJD2A Tudor inconclusive
CC(=O)c1sc2nc(CSc3nnnn3-c3ccccc3)[nH]c(=O)c2c1C	PI5P4K alpha inh -82.9, KAT2A inh inconclusive, PLK1 PBD block inconclusive, BAZ2B block inconclusive
CCOc1ccc(C(=O)NCCn2cc(SCC(=O)Nc3cc(C)on3)c3ccccc32)cc1	BAZ2B block 79.4µM
CCOC(=O)CCNC(=O)N1CCCC(Cc2ccccc2)(C(=O)OCC)C1 (configuration not stated)	none
OCC1OC([S-])[C@H](O)C(O)C1O.[Au+] (some centres not stated)	KAT2A inh 11µM (no result: PI5P4K alpha inh, PLK1 PBD block, HP1b binding inh, BAZ2B block, JMJD2A Tudor)
CCOC(=O)C(C)N1C(=O)S/C(=C/c2cc(C)n(-c3ccccn3)c2C)C1=O (configuration not stated)	PLK1 PBD block inconclusive, BAZ2B block inconclusive, JMJD2A Tudor 56.2µM
COCCCN1C(=O)C(O)=C(C(C)=O)C1c1ccccn1 (configuration not stated)	JMJD2A Tudor 79µM
N#CCCN(C(=S)NC(=O)c1ccco1)c1ccccc1F	PLK1 PBD block 29.9µM
COc1ccc(-c2noc(CSc3ccccc3)n2)cc1OC	none
COc1ccc(CNC(=O)c2cnc(C)cn2)cc1	PI5P4K alpha inh inconclusive, BAZ2B block 50µM
C=C(C)CN(CC)c1nc(N)c(C#N)c(CC#N)c1C#N	PI5P4K alpha inh inconclusive
COc1ccc(-c2nc(-c3ccccc3)c(-c3ccc(F)cc3)[nH]2)c(OC)c1C	BAZ2B block 25.1µM, JMJD2A Tudor inconclusive (no result: PI5P4K alpha inh, PLK1 PBD block)
Cc1ccc(NC(=O)CN(C)S(=O)(=O)c2ccc3c(c2)n(C)c(=O)c(=O)n3C)c(C)c1	PLK1 PBD block 21.2µM, JMJD2A Tudor inconclusive
COc1ccc(NC(=S)N2CCC(c3ccc(C)cc3)C2)cc1 (configuration not stated)	none
COc1cccc(N2CCN(C3CC(=O)N(c4ccc(F)c(Cl)c4)C3=O)CC2)c1 (configuration not stated)	none
CC(OCCN1CCCC1)(c1ccc(F)cc1)c1ccc(F)cc1	PLK1 PBD block 30µM, JMJD2A Tudor 89µM
Nc1cn(C2OC(CO)C(O)C2O)c(=O)[nH]c1=O (configuration not stated)	none
CCc1ccc2c(c1)C(c1ccncc1)=NNC(c1ccccc1)=N2	BAZ2B block inconclusive
COc1cc(/C=C/[N+](=O)[O-])ccc1OCc1cccc(C(=O)O)c1	PI5P4K alpha inh -55, PLK1 PBD block 6µM, BAZ2B block 28µM
COc1ccc(CNC(=O)Cn2cnc3c(OCc4ccccc4)ncnc32)cc1	none (no result: BAZ2B block)
C[C@@H]1CN([C@H](C)CO)C(=O)CCCn2cc(nn2)CO[C@H]1CN(C)S(=O)(=O)c1ccc2c(c1)OCCCO2	none (no result: KAT2A inh, HP1b binding inh, BAZ2B block, JMJD2A Tudor)
Cc1cc2nc[nH]c(=O)n2n1	none (no result: KAT2A inh, HP1b binding inh, BAZ2B block, JMJD2A Tudor)
Cc1ccccc1OCC(=O)OCC(=O)Nc1cc(S(C)(=O)=O)ccc1Cl	none
NC(=S)Cc1nc2n(n1)Cc1ccccc1-2	PLK1 PBD block inconclusive, JMJD2A Tudor 25.1µM (no result: PI5P4K alpha inh)
C#CCOCCOCCOCCNc1nc(N2CCN(C(=O)[C@H](CCC(=O)O)n3cc(C(N)Cc4ccc(O)cc4)nn3)CC2)nc(N2CCN(C(=O)[C@H](Cc3ccc(O)cc3)n3cc(C(N)CC(C)C)nn3)CC2)n1 (some centres not stated)	BAZ2B block 35.5µM (no result: PI5P4K alpha inh, PLK1 PBD block, HP1b binding inh, JMJD2A Tudor)
COC(=O)c1c(C)sc(-c2c(-c3cccc(Cl)c3)[nH]c3c2c(=O)[nH]c(=O)n3C)c1O	BAZ2B block inconclusive (no result: PI5P4K alpha inh, PLK1 PBD block)
C/C(=N\NC(=O)CSc1nc2ccccc2s1)c1cccnc1	none
O=C(COc1ccccc1)Nc1nnc(-c2ccc(Cl)s2)o1	BAZ2B block inconclusive, JMJD2A Tudor 89µM
CC(=O)Nc1ccc(NC(=O)C(C)OC(=O)c2ccc(OCc3c(C)noc3C)cc2)cc1 (configuration not stated)	PLK1 PBD block 30µM, JMJD2A Tudor inconclusive (no result: PI5P4K alpha inh)
COc1cccc(-c2ccc3ncnc(NCCN4CCOCC4)c3c2)c1	none (no result: PI5P4K alpha inh, PLK1 PBD block, HP1b binding inh, BAZ2B block, JMJD2A Tudor)
N=C1/C(=C/c2cccs2)C(=O)N=C2SN=C(SCc3ccccc3)N12	KAT2A inh inconclusive, PLK1 PBD block 27µM, BAZ2B block inconclusive, JMJD2A Tudor inconclusive
O=C(c1ccco1)N1CCN(C(=S)Nc2ccccc2C(F)(F)F)CC1	none
CC(C)OCCCNC(=S)Nc1ccc(S(N)(=O)=O)cc1	PLK1 PBD block 6µM, HP1b binding inh 32µM, JMJD2A Tudor 89µM
COc1ccc(CN2C(=O)c3cccnc3C2Nc2ccc(OC)c(Cl)c2)cc1 (configuration not stated)	BAZ2B block inconclusive, JMJD2A Tudor 50µM (no result: PI5P4K alpha inh)
O=C(NNC(=O)C1C2C=CC(C2)C1C(=O)O)c1ccccc1O (configuration not stated)	BAZ2B block 50µM
CCOC(=O)[C@@H]1[C@H]2COc3cc(OC)ccc3[C@@H]2N2C(=O)N(c3ccc(F)cc3)C(=O)[C@]12C	none
CCOC(=O)C1CCN(c2cc3c(cc2NC(=O)c2ccccc2F)n(C)c(=O)n3C)CC1	BAZ2B block 50µM
O=C1NCCn2ccc(=O)cc21	none
CC(=O)Nc1ccc(N2CCN(Cc3ccccc3)CC2)cc1	none
Cc1ccc2scc(N3CCN(c4ccc(F)cc4)CC3)c(=O)c2c1	BAZ2B block inconclusive, JMJD2A Tudor inconclusive (no result: PI5P4K alpha inh, PLK1 PBD block)
O=C(CCCCCN1C(=O)CCC1=O)Nc1ncn[nH]1	BAZ2B block 50µM, JMJD2A Tudor 50µM
C=CCn1cccc(C(=O)Nc2ccc(OCC)cc2)c1=O	PI5P4K alpha inh inconclusive, PLK1 PBD block 23.8µM, JMJD2A Tudor inconclusive
O=C(NNC(=O)c1sccc1-n1cccc1)c1ccccc1	PLK1 PBD block 24µM
